{
  "source": "PubChem BioAssay AID651791",
  "about": "(National Center for Advancing Translational Sciences (NCATS), 2012)",
  "note": "Results filed as inconclusive are left out. Active and inactive are the calls of the source. Calls follow the shape of the dose curve; as a rule, active = well fitted inhibition curve with a large enough effect; inconclusive = small, poorly fitted or top-dose-only effect; inactive = no such curve, though single readings can be large or run the other way. Potency is read from the fitted curve at half-maximal effect.",
  "data": [
    {"test": "InCell qHTS Assay for Inhibitors of the mTORC1 Signaling Pathway in MEF (Tsc2-/-, p53-/-) Cells: Hit Validation;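 also: phospho-S6 Ser235/236 signal normalized to propidium iodide cell count per well; nearly all actives have a fitted effect of over 75% in size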", "conditions": "phospho-rpS6 immunofluorescence, 24 h; activity change, negative = inhibition: at 38.3 µM (top of the series)", "units": {"activity change, negative = inhibition": "%"}, "values": [
      {"molecule": "COc1ccc(S(=O)(=O)N(Cc2nc(-c3cccc(C)c3)no2)C2CCCCC2)cc1", "activity change, negative = inhibition": -100},
      {"molecule": "Cc1cccc(OCC(=O)Nc2ccc3c(c2)N(C)C(=O)c2ccccc2S3)c1", "activity change, negative = inhibition": -100},
      {"molecule": "COC(=O)c1cccc(-n2c(CCC(=O)O)ccc2-c2ccc(OC)cc2)c1", "activity change, negative = inhibition": -100},
      {"molecule": "Cc1ccc(-c2csc(-c3cc4c([nH]c3=O)CC(c3ccccc3)CC4=O)n2)cc1", "note": "(configuration not stated)", "activity change, negative = inhibition": -100},
      {"molecule": "Cc1ccccc1OCc1ccc(-c2nc(C#N)c(NCCCN(C)C)o2)o1", "activity change, negative = inhibition": -100},
      {"molecule": "CCCCOc1cccc(C(=O)N2CCN(CCc3ccncc3)CC2)c1", "activity change, negative = inhibition": -100},
      {"molecule": "COc1ccccc1N=c1scc(-c2ccc(S(=O)(=O)N3CCCC3)cc2)n1C", "activity change, negative = inhibition": -100},
      {"molecule": "O=C(Nc1ccc2nc(SCC(=O)N3CCCc4ccccc43)sc2c1)c1ccccc1F", "activity change, negative = inhibition": -100},
      {"molecule": "CCc1nn(CC(=O)NCc2ccccc2Cl)c(=O)c2cccn12", "activity change, negative = inhibition": -100},
      {"molecule": "CC1=Nc2cc(C(=O)NC3CCCC3)ccc2Sc2ccc(Br)cc21", "activity change, negative = inhibition": -100},
      {"molecule": "Cc1ccc(CNS(=O)(=O)c2cc(C(=O)Nc3cccc(C(F)(F)F)c3)ccc2F)cc1", "activity change, negative = inhibition": -100},
      {"molecule": "COc1ccc(C(=O)Nc2ccc(OCc3cc(=O)n4ccccc4n3)cc2)cc1", "activity change, negative = inhibition": -100},
      {"molecule": "CCOc1ccccc1NC(=O)c1cn(C2CCCC2)c(=O)c2c1c1ccccc1n2C", "activity change, negative = inhibition": -100},
      {"molecule": "COc1ccc2c(c1)CCc1c(C(=O)Nc3c(C)nn(Cc4ccc(Cl)cc4)c3C)noc1-2", "activity change, negative = inhibition": -100},
      {"molecule": "COc1ccccc1C1C=C(c2ccc(Cl)cc2)Nc2nc(-c3ccc(Cl)cc3)nn21", "note": "(configuration not stated)", "activity change, negative = inhibition": -100},
      {"molecule": "CC(C)c1ccc(NS(=O)(=O)c2ccc3nc(-c4ccccc4)[nH]c3c2)cc1", "activity change, negative = inhibition": -100},
      {"molecule": "CCOc1ccccc1NC(=O)CSc1cc(=O)n(CC)c2ccccc12", "activity change, negative = inhibition": -100},
      {"molecule": "Cc1ccc(C)c(CN2C(=O)C(=O)c3ccccc32)c1", "activity change, negative = inhibition": -100},
      {"molecule": "O=C(Nc1ccc2oc(-c3ccc4ccccc4c3)nc2c1)c1cc(Br)ccc1Cl", "Potency": "18.5 µM (active)"},
      {"molecule": "COc1ccc(CCNC(=O)CCCn2nc(C)c3sc4ccccc4c3c2=O)cc1OC", "activity change, negative = inhibition": -100},
      {"molecule": "C=C(C)CSc1nc(-c2ccccc2)cc(-c2ccc(OC)cc2)c1C#N", "activity change, negative = inhibition": -100},
      {"molecule": "COc1ccccc1CCNC(=O)C1CCN(c2nnc(-n3cccc3CNc3ccc(C)cc3)s2)CC1", "activity change, negative = inhibition": -100},
      {"molecule": "COc1ccc(C)cc1NC(=O)CCNS(=O)(=O)c1cccc2nonc12", "activity change, negative = inhibition": -100},
      {"molecule": "Cc1nn(CCCC(=O)NCc2cccc(Cl)c2)c(=O)c2c1sc1ccccc12", "activity change, negative = inhibition": -100},
      {"molecule": "COc1ccc(CCNC(=O)C(C)n2nc(C)c3sc4ccccc4c3c2=O)c(OC)c1", "note": "(configuration not stated)", "activity change, negative = inhibition": -100},
      {"molecule": "Cc1ccc(NC(=O)Cn2cc(C(=O)C3CCCCC3)c3ccccc32)cc1", "activity change, negative = inhibition": -100},
      {"molecule": "Cc1cc(OCC(=O)NCC2(N3CCN(C)CC3)CCCCC2)cc(C)c1Cl", "activity change, negative = inhibition": -100},
      {"molecule": "Cc1cccc(N2CCN(C(=O)C3CCN(C(=O)c4cc5sccc5n4C)CC3)CC2C)c1", "note": "(configuration not stated)", "activity change, negative = inhibition": -100},
      {"molecule": "CCN(c1ccccc1)S(=O)(=O)c1cc(C(=O)Nc2ccc(Br)cc2)ccc1F", "activity change, negative = inhibition": -100},
      {"molecule": "CCOC(=O)c1ccc(-c2ccc(/C=C(\\C#N)c3nc4ccc(C)cc4[nH]3)o2)cc1", "activity change, negative = inhibition": -100},
      {"molecule": "CCOC(=O)CSc1nc2cc3c(cc2c(=O)n1CCCCCC(=O)NCc1ccc2c(c1)OCO2)OCO3", "activity change, negative = inhibition": -100},
      {"molecule": "Cc1ccc(NC(=O)CCS(=O)(=O)c2ccc3nc(C)sc3c2)cc1", "activity change, negative = inhibition": -100},
      {"molecule": "CCOc1cc(CNc2ccc(O)cc2)cc(Cl)c1OCc1ccccc1", "activity change, negative = inhibition": -100},
      {"molecule": "CCCCN(C)CCNC(=O)c1cc2c(=O)n(C)c3ccccc3c2n1C", "activity change, negative = inhibition": -100},
      {"molecule": "O=C(NC1CCCCC1)/C(=C/c1ccc(Cl)cc1)NC(=O)c1ccccc1", "activity change, negative = inhibition": -22.5},
      {"molecule": "CCc1nn(CC(=O)NCc2ccccc2)c(=O)c2cccn12", "activity change, negative = inhibition": -100},
      {"molecule": "O=C(NCc1ccc(F)cc1)c1ccc2c(Cl)c3c(nc2c1)CCCC3", "activity change, negative = inhibition": -100}
    ]}
  ]
}
